Experiment [1] has as its target Rap guanine nucleotide exchange factor 3 (Homo sapiens) (UniProt O95398). Description: Confirmatory qHTS for antagonist of cAMP-regulated guanine nucleotide exchange factor 3 (EPAC1) (AID 1645880).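 For activity, negative = inhibition: plate controls were DMSO only for no effect and full effect of the ATA control for full effect.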 Note: nearly all actives have a fitted effect of over 55% in size. Note: potency is the fitted concentration of half-maximal effect. Particulars: EPAC1 Rap1B-BODIPY-GDP exchange, fluorescence; activity, negative = inhibition: at 115 µM (top of the series). The method in brief:
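Released BODIPY-GDP fluoresces less than Rap1-bound BODIPY-GDP; the signal is followed at 480/540 nm at 5-min intervals over 30 min, after 5 min at room temperature. Reactions contain 100 nM EPAC1, 250 nM RAP1B-BODIPY-GDP and 50 uM GDP; results are normalized to ATA and DMSO.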
A general note: In qHTS, concentration-response curves come from the screen itself.

The target is the same in experiment [2]. The experiment in a line: Confirmatory qHTS for agonist of cAMP-regulated guanine nucleotide exchange factor 3 (EPAC1) (AID 1645881).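 Note: EPAC1 catalysed release of BODIPY-GDP from Rap1B seen as fluorescence loss; 100% = effect of cAMP agonist control; nearly all actives have a fitted effect of over 75% in size.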
The target in experiment [3] is Rap guanine nucleotide exchange factor 4 (Homo sapiens) (UniProt Q8WZA2). Description: Confirmatory qHTS for agonist of cAMP-regulated guanine nucleotide exchange factor 4 (EPAC2) (AID 1645884).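 Note: nucleotide exchange releases bodipy-GDP from Rap1 and this lowers its fluorescence; % is set by controls: 0 for no effect and ±100 for the full control effect; nearly all actives have a fitted effect of over 65% in size.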
Chain of Rap guanine nucleotide exchange factor 4 (Homo sapiens) (Q8WZA2 whole entry, looked up): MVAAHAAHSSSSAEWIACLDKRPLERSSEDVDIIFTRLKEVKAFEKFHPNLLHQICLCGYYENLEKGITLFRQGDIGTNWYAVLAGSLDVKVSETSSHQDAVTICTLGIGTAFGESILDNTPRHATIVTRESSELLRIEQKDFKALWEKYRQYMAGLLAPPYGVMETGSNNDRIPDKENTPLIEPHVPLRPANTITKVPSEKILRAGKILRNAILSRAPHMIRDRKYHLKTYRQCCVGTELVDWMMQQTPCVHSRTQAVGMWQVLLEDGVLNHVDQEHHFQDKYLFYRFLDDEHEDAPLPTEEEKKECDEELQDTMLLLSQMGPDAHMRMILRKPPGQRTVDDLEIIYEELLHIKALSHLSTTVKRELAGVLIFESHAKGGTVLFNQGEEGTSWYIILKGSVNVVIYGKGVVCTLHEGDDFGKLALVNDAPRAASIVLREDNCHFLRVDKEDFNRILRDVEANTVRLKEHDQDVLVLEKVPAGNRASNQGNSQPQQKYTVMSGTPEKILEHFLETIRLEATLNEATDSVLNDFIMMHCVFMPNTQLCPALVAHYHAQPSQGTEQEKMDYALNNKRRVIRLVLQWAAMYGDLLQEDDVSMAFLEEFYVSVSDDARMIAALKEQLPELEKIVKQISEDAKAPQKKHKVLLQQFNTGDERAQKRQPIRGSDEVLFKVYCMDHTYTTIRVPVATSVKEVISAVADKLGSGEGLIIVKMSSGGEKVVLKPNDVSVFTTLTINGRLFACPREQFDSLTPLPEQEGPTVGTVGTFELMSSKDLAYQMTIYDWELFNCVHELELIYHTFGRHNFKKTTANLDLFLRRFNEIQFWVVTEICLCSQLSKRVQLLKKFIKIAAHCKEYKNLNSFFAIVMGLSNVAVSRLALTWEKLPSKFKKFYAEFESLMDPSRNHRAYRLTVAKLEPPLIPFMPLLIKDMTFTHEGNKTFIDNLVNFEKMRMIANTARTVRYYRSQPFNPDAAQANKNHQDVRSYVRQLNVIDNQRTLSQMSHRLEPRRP
The target is the same in experiment [4]. The experiment in a line: Confirmatory qHTS for antagonist of cAMP-regulated guanine nucleotide exchange factor 4 (EPAC2) (AID 1645885). For activity change, negative = inhibition: % is set by controls: 0 for no effect and ±100 for the full control effect. Note: nearly all actives have a fitted effect of over 25% in size. Note: potency is the fitted concentration of half-maximal effect.
In experiment [5] the target is Rap guanine nucleotide exchange factor 3 (Homo sapiens) (UniProt O95398). Description: Counterscreen qHTS for antagonist of cAMP-regulated guanine nucleotide exchange factor 3 (EPAC1) (AID 1645888). Note: % of control where 0% means no effect. The method in brief:
(§1)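 Rap1B-BODIPY-GDP 250 nM + GDP 50 uM; cpds 7-pt, final 9.74 nM–152 uM (activator mode) or from 7.32 nM upwards (inhibitor mode); RT; FI 480/540 nm at 5 and 30 min, then ± cAMP, reread.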

Experiment [6] shares this target. Description: Counterscreen qHTS for agonist of cAMP-regulated guanine nucleotide exchange factor 3 (EPAC1) (AID 1645889). Note: % of control where 0% means no effect; nearly all actives have a fitted effect of over 40% in size. The method in brief: as §1

Here are results for 21 compounds from PubChem BioAssay (NCATS).

Records with an inconclusive call do not appear. Unmarked numbers belong to inactive results. Calls of active or inactive are those of the source. Calls come from the whole dose curve; as a rule, active = well fitted curve in the direction sought with a large enough effect; inconclusive = small, poorly fitted or top-dose-only effect, or another doubt; inactive = no such curve, though single readings can be large; an effect the other way counts as inactive or inconclusive.

Chain of Rap guanine nucleotide exchange factor 3 (Homo sapiens) (O95398 whole entry, looked up): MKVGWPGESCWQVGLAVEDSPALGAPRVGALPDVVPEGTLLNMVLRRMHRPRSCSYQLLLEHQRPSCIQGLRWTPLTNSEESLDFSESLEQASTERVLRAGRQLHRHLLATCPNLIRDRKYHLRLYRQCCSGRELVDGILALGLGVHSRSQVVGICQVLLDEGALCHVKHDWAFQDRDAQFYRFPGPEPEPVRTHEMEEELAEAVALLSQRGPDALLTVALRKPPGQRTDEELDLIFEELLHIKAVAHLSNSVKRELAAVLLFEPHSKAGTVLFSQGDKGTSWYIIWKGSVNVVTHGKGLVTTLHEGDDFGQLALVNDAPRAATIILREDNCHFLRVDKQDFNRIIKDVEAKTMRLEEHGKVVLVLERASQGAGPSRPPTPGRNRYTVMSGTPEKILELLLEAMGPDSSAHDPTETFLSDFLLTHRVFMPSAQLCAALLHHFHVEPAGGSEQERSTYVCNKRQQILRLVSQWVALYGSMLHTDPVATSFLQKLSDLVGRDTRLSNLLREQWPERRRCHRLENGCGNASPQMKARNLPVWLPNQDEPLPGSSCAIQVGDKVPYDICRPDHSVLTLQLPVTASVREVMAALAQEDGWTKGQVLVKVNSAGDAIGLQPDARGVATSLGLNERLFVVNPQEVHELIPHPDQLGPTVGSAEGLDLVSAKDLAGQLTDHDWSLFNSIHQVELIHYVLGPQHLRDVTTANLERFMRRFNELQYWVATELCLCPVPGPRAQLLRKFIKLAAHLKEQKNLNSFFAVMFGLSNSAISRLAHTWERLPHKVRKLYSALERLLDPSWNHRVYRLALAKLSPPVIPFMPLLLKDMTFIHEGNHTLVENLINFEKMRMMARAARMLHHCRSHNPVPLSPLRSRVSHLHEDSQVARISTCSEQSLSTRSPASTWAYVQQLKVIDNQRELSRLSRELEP

As to `COCCn1c(-c2ccc(Br)cc2)csc1=Nc1cccnc1`, the Potency entry in experiment [1], in experiment [2], in experiment [3], in experiment [4], in experiment [5] and in experiment [6] was “inactive” throughout.
On to `COc1ccc(OCC(=O)OCCNC(=O)c2cccnc2)cc1`, for which the Potency entry in experiment [1], in experiment [2] and in experiment [4] was “inactive” in each case. Further, the activation was -1.04% [at 17.1 µM, percent relative to cAMP agonist control] in experiment [3] and 0.499% [at 30.8 µM] in experiment [6]. In addition, the activity change, negative = inhibition in experiment [5] is -8.99% [at 30.8 µM].
Consider `Cc1noc(C)c1S(=O)(=O)Nc1ccc2c(c1)C(=O)N([C@@H](C)CO)C[C@@H](C)[C@@H](CN(C)CC1CCCCC1)OCCCC[C@@H](C)O2`, for which the Potency result in experiment [1], in experiment [2], in experiment [3], in experiment [4] and in experiment [5] was “inactive” each time.
As for `COC(=O)c1cc(C#N)c(Oc2ccccc2OC)nc1C`, the Potency entry in experiment [1], in experiment [2], in experiment [3], in experiment [4], in experiment [5] and in experiment [6] was “inactive” in each case.
On to `COc1cccc(C(=O)C(CCC#N)c2ccccc2)c1` (configuration not stated), for which the Potency result in experiment [1], in experiment [2], in experiment [3] and in experiment [4] was “inactive” throughout.
In the case of `COc1ccc(C)cc1NC(=O)c1ccccc1NS(=O)(=O)c1ccc(Cl)s1`, the Potency in experiment [1] was 75.7 µM (active). The Potency entry in experiment [2], in experiment [3], in experiment [4] and in experiment [5] was “inactive” each time.
As to `CCOc1cnc(-c2c(-c3c(Cl)cccc3Cl)noc2C)o1`, the Potency entry in experiment [1], in experiment [2] and in experiment [4] was “inactive” throughout. Also, the activation in experiment [3] was 1.16% [at 17.1 µM, percent relative to cAMP agonist control]; in experiment [6], 12% [at 30.8 µM]. The activity change, negative = inhibition in experiment [5] is -6.2% [at 30.8 µM].
Turning to `O=C(O)C(c1ccccc1)N1C(=O)/C(=C/c2cccs2)SC1=S` (configuration not stated), in experiment [1], the Potency is 39.8 µM (active). The Potency entry in experiment [2] and in experiment [4] was “inactive” throughout. The activation in experiment [3] is 2.04% [at 17.1 µM, percent relative to cAMP agonist control]; in experiment [6], 6.75% [at 30.8 µM]. Moreover, in experiment [5], the activity change, negative = inhibition was -23.4% [at 30.8 µM].
Take `O=S(=O)(N/N=C/c1cccnc1)c1ccc(Cl)c(Cl)c1`: the Potency result in experiment [1], in experiment [2] and in experiment [4] was “inactive” in each case. Further, the activation in experiment [3] was 4.19% [at 17.1 µM, percent relative to cAMP agonist control]; in experiment [6] it was 6.45% [at 30.8 µM]. Besides, the activity change, negative = inhibition in experiment [5] is -14.7% [at 30.8 µM].
For the compound `O=C(CSc1nccn1C1CCCC1)Nc1cc(C(F)(F)F)ccc1Cl`, the Potency result in experiment [1], in experiment [2], in experiment [3], in experiment [4], in experiment [5] and in experiment [6] was “inactive” each time.
`COc1ccccc1NC(=O)CSc1nc2sc(C)c(C)c2c(=O)n1C`: the Potency result in experiment [1], in experiment [2] and in experiment [4] was “inactive” each time. Further, the activation in experiment [3] is 1.44% [at 17.1 µM, percent relative to cAMP agonist control]; in experiment [6] it was 15.6% [at 30.8 µM]. Besides, the activity change, negative = inhibition in experiment [5] was -1.48% [at 30.8 µM].
On to `O=C(Nc1ccccc1C(=O)O)c1cccc(S(=O)(=O)Nc2ccc(Br)cc2)c1`, for which the Potency in experiment [1] was 75.7 µM (active); in experiment [4], 42.6 µM (active). For the same compound, the Potency result in experiment [2], in experiment [3], in experiment [5] and in experiment [6] was “inactive” throughout.
In the case of `COc1ccc(CNC(=S)N/N=C/c2ccc(OC)c(OC)c2)cc1`, the Potency result in experiment [1], in experiment [2], in experiment [3], in experiment [5] and in experiment [6] was “inactive” each time. Further, the Potency in experiment [4] is 67.5 µM (active).
Consider `O=C(O)c1ccc(/C=N/NC(=O)c2ccc(CN3c4cccc5cccc(c45)S3(=O)=O)cc2)cc1`, for which the Potency in experiment [1] was 44.7 µM (active). Moreover, the Potency entry in experiment [2] and in experiment [4] was “inactive” each time. Further, the activation in experiment [3] is -4.21% [at 17.1 µM, percent relative to cAMP agonist control]; in experiment [6] it was 13.7% [at 30.8 µM]. Also, the activity change, negative = inhibition in experiment [5] is 3.17% [at 30.8 µM].
Regarding `Cc1ccc(C)c(S(=O)(=O)N2CCN(C(=O)CCc3nc4ccccc4c(=O)[nH]3)CC2)c1`, the Potency result in experiment [1], in experiment [2] and in experiment [4] was “inactive” in each case. The activation in experiment [3] is 4.63% [at 17.1 µM, percent relative to cAMP agonist control]; in experiment [6] it was 23.6% [at 30.8 µM]. For the same compound, the activity change, negative = inhibition in experiment [5] is -11.5% [at 30.8 µM].
On to `CN(Cc1ccc(Cl)cc1Cl)C(=O)CN1C(=O)NC2(CCCC2)C1=O`, for which the Potency entry in experiment [1], in experiment [2], in experiment [3], in experiment [4] and in experiment [5] was “inactive” in each case.
As for `COc1ccc(NC(=O)CCCSc2nc(-c3ccco3)cc(C(F)(F)F)n2)cc1`, the Potency entry in experiment [1], in experiment [2], in experiment [3], in experiment [4], in experiment [5] and in experiment [6] was “inactive” in each case.
With `COc1cccc(NS(=O)(=O)c2ccc3c(c2)C2C=CCC2C(c2ccc(C(=O)O)cc2)N3)c1` (configuration not stated), the Potency in experiment [1] was 9.53 µM (active). Moreover, the Potency entry in experiment [2], in experiment [3], in experiment [4] and in experiment [5] was “inactive” throughout.
For the compound `CCCC(=O)N=C1SC2CS(=O)(=O)CC2N1c1ccc(CC)cc1` (configuration not stated), the Potency entry in experiment [1], in experiment [2] and in experiment [4] was “inactive” in each case. Moreover, the activation in experiment [3] is -7.85% [at 17.1 µM, percent relative to cAMP agonist control].
For `COC(=O)c1ccc(CSc2ccc3nnc(-c4cccc(F)c4)n3n2)o1`, the Potency result in experiment [1], in experiment [2] and in experiment [4] was “inactive” each time. Further, the activation in experiment [3] was -3.47% [at 17.1 µM, percent relative to cAMP agonist control]; in experiment [6], 0.6% [at 30.8 µM]. For the same compound, the activity change, negative = inhibition in experiment [5] was -19.6% [at 30.8 µM].
Consider `O=C1/C(=C\c2ccc(O)c(O)c2)C(c2ccccc2)=NN1c1ccccc1`, for which the Potency in experiment [1] was 16.9 µM (active). The Potency result in experiment [2], in experiment [3], in experiment [4] and in experiment [5] was “inactive” each time.
